PubChem BioAssay
Activity calls are given as the source filed them. Unless noted, how the calls were made is not given here.

Experiments:
[1] = system: Wnt5a (protein binding on small-molecule microarray); experiment: small molecules binding Wnt5a protein – biophysical, small-molecule microarray, 635/667 nm fluorescence, primary screen (AID 1142); conditions: 635 nm fluorescence, higher = more signal;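 further: fluorescence read at 667 nm with signal to noise per printed feature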
[2] = ATP-based viability of Huh7 replicon cells – cell-based, CellTiter-Glo luminescence, basal, 48 h, cytotoxicity control for HCV replication inhibitor project, primary screen (AID 1143); conditions: higher = more signal, called active from +8 up or from −8 down;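 further: Huh7 hepatoma cells carrying a hepatitis C replication reporter with no stimulus; test concentration not given here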
[3] = Pseudomonas biofilm growth suppression – PAO1 strain, BacTiter-Glo luminescence, LB-PBS, primary screen (AID 1144); conditions: P. aeruginosa PAO1 biofilm, 12 h, higher = more signal
[4] = basal CRE-LacZ reporter activity in PC12 – cell-based, unstimulated, primary screen (AID 1145); conditions: no forskolin, luminescence, 4.5 h, higher = more signal, called active from +8 up or from −8 down
[5] = forskolin-driven CRE-LacZ activity in PC12 – cell-based, CRE-LacZ reporter, forskolin-stimulated, primary screen (AID 1146); conditions: luminescence, 4.5 h, higher = more signal, called active from +8 up or from −8 down;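 further: PC12 cells with 6xCRE LacZ reporter stimulated by forskolin 10 µM; beta-galactosidase reporter signal reflecting CREB driven transcription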
[6] = target: Streptavidin (Streptomyces avidinii) (UniProt P22629); experiment: compounds binding control protein streptavidin – biophysical, small-molecule microarray, 635/667 nm fluorescence, artefact control for SMM compound annotation, primary screen (AID 1147); conditions: higher = more signal;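 further: signal reflects streptavidin binding to arrayed compounds as a control protein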
Sequence of Streptavidin (Streptomyces avidinii) (P22629 whole entry, looked up): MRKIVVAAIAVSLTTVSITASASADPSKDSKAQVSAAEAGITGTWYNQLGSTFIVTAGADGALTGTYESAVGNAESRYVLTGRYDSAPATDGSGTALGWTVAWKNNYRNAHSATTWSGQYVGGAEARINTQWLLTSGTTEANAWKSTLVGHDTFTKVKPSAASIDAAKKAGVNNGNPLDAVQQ

[7] = probe aInhba binding on compound microarray – biochemical, small-molecule microarray, 635/667 nm fluorescence, primary screen (AID 1148); conditions: higher = more signal;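 further: score merges 667nm spot fluorescence with signal-to-noise for antibody binding to printed compounds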
Torsin-1A (Homo sapiens) [8] = target: Torsin-1A (Homo sapiens) (UniProt O14656); experiment: TOR1A wild-type binding on microarray – cell lysate, small-molecule microarray, lysate, 635/667 nm, primary screen (AID 1149); conditions: COS7 hTOR1A-WT lysate, 635 nm fluorescence, higher = more signal
Sequence of Torsin-1A (Homo sapiens) (O14656 whole entry, looked up): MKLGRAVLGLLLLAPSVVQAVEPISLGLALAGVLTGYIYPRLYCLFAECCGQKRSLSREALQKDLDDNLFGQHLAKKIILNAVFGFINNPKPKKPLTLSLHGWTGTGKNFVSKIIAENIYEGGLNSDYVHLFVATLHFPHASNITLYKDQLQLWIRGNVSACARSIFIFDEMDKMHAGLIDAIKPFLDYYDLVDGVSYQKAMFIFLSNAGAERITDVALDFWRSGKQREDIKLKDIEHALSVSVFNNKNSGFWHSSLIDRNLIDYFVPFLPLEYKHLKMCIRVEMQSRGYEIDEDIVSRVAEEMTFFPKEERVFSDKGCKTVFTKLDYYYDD

Torsin-1A (Homo sapiens) [9] = target: Torsin-1A (Homo sapiens) (UniProt O14656); experiment: torsin A mutant lysate binding on microarrays – cell lysate, small-molecule microarray, COS7 lysate, 635/667 nm fluorescence, primary screen (AID 1150); conditions: COS7 hTOR1A mutant lysate, 635 nm fluorescence, higher = more signal;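 further: score pools 667 nm emission and signal to noise measuring lysate protein binding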
[10] = system: Sonic hedgehog protein (Shh); experiment: Sonic hedgehog microarray binding compounds – biochemical, small-molecule microarray, 635/667 nm fluorescence, primary screen (AID 1151); conditions: 635 nm fluorescence, higher = more signal;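 further: Shh protein binding to compounds spotted on small-molecule microarray slides; score combines spot fluorescence intensity with signal-to-noise across triplicate slides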
[11] = optical density shifts of acrAB sulA E. coli – strain DRC41, OD650, 48 h, E. coli filamentation inducer project, primary screen (AID 1152); conditions: higher = more signal, called active from +8 up or from −8 down;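 further: E. coli MC1000 strain DRC41 lacking acrAB efflux pump and sulA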
[12] = probe aLefty1 binding on compound microarray – biochemical, small-molecule microarray, 635/667 nm fluorescence, primary screen (AID 1153); conditions: higher = more signal;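 further: score merges spot fluorescence with signal-to-noise ratio from the scanned slide images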
[13] = plasmodial surface anion channel blockers, osmotic lysis – cell-based, P. falciparum Indochina, OD700, 1 h, primary screen (AID 1154); conditions: P. falciparum Indochina infected RBC osmotic lysis, higher = more signal, called active from +8 up or from −8 down
[14] = plasmodial surface anion channel blockers, osmotic lysis – cell-based, P. falciparum Indochina, OD700, 2 h, primary screen (AID 1155);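 further: lysis reports solute entry through the parasite surface anion channel PSAC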; conditions: P. falciparum Indochina infected erythrocytes, higher = more signal, called active from +8 up or from −8 down
[15] = changes in parasitized red cell lysis, either direction – P. falciparum Indochina, OD700, 3 h, PSAC antagonist project, primary screen (AID 1156); conditions: P. falciparum-infected erythrocytes, osmotic lysis, higher = more signal, called active from +8 up or from −8 down
[16] = plasmodial surface anion channel blockers, osmotic lysis – cell-based, P. falciparum Indochina, OD700, 18 h, primary screen (AID 1157); conditions: P. falciparum Indochina infected erythrocytes, osmotic lysis OD700, 18 h; higher = more signal, called active from +8 up or from −8 down
[17] = S6 kinase pathway phospho-S6 level changes – cell-based, A549, cytoblot, luminescence, serum-stimulated, primary screen (AID 1158); conditions: 5 h, higher = more signal;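 further: serum-stimulated A549 lung adenocarcinoma cells; signal is phosphorylated S6 detected by cytoblot immunostaining with HRP secondary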
[18] = target: NADPH oxidase 2 (Homo sapiens) (UniProt P04839); experiment: compounds shifting NOX2 Amplex Red fluorescence – cell-based, HEK293-NOX2, PMA-stimulated, NOX inhibitor project, primary screen (AID 1159); conditions: 45 min, higher = more signal, called active from +8 up or from −8 down; further: test concentration not given here
Sequence of NADPH oxidase 2 (Homo sapiens) (P04839 whole entry, looked up): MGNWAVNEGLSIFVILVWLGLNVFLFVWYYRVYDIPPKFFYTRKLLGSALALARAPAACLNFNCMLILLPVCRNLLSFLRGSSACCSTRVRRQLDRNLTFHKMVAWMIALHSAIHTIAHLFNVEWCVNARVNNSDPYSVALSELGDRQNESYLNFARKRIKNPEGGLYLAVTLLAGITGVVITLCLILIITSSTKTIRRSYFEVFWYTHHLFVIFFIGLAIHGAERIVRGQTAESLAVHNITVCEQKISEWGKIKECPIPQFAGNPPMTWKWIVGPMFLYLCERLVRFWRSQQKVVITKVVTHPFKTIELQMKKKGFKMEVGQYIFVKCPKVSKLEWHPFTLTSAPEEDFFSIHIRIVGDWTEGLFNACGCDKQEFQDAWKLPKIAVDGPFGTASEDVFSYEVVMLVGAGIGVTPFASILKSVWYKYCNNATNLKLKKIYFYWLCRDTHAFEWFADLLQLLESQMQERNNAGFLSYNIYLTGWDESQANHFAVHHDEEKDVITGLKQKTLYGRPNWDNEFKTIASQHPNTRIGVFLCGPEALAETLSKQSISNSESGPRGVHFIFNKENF

[19] = target: NADPH oxidase 4 (Homo sapiens) (UniProt Q9NPH5); experiment: compounds shifting NOX4 Amplex Red fluorescence – cell-based, HEK293-NOX4, tetracycline-induced, NOX inhibitor project, primary screen (AID 1160); conditions: HEK293-NOX4, Amplex Red H2O2 fluorescence, 45 min; higher = more signal, called active from +8 up or from −8 down
Sequence of NADPH oxidase 4 (Homo sapiens) (Q9NPH5 whole entry, looked up): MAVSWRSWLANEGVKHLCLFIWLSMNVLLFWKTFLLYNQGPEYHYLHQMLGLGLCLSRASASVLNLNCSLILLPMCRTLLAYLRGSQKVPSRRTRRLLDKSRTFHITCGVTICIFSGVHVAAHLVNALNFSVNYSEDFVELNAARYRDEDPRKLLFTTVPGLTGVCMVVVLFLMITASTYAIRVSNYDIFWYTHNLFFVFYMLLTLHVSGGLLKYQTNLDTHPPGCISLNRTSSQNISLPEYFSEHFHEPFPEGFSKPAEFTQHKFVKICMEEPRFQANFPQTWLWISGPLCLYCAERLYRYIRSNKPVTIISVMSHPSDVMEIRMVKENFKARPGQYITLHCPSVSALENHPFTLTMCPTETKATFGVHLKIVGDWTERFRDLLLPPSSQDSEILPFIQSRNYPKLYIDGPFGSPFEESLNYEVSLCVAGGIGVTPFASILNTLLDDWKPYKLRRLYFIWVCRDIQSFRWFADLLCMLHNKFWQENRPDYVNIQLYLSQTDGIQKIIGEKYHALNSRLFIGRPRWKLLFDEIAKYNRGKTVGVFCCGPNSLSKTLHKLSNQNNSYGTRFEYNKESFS

[20] = target: NADPH oxidase 5 (Homo sapiens) (UniProt Q96PH1); experiment: compounds shifting NOX5 Amplex Red fluorescence – cell-based, HEK293-NOX5, NOX inhibitor project, primary screen (AID 1161); conditions: HEK293-NOX5, ionomycin, 45 min, higher = more signal
Sequence of NADPH oxidase 5 (Homo sapiens) (Q96PH1 whole entry, looked up): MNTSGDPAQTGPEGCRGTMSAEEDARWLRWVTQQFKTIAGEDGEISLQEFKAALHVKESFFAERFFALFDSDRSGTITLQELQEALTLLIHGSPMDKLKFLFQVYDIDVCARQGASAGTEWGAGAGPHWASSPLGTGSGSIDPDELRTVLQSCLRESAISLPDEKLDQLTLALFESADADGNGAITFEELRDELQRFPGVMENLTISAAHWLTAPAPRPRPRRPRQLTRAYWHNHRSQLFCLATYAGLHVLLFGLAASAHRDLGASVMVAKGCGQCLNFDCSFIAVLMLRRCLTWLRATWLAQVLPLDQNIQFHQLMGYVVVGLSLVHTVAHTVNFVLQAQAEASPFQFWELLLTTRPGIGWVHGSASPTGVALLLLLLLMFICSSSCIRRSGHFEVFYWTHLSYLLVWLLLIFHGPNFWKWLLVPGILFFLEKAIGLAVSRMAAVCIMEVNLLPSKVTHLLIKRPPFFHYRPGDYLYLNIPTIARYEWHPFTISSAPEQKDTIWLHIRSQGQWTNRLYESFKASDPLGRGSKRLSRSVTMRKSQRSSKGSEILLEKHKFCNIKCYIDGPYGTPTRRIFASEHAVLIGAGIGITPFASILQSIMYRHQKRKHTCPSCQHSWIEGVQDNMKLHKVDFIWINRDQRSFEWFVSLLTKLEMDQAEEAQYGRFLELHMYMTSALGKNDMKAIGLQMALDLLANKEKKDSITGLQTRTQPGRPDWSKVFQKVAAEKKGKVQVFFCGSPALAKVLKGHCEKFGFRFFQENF

SMILES	composite z-score [1]	z-score [2]	z-score [3]	z-score [4]	z-score [5]	composite z-score [6]	composite z-score [7]	composite z-score (Torsin-1A (Homo sapiens) [8])	composite z-score (Torsin-1A (Homo sapiens) [9])	composite z-score [10]	z-score [11]	composite z-score [12]	z-score [13]	z-score [14]	z-score [15]	z-score [16]	z-score [17]	z-score [18]	z-score [19]	z-score [20]
COC(=O)[C@@]1(Cc2ccccc2)[C@H]2c3cc(C(=O)N(C)C)n(Cc4ccc(C(F)(F)F)nc4)c3C[C@H]2CN1C(=O)c1ccccc1	0.598	-1.94 (inactive)	-0.0691 (inactive)	-0.189 (inactive)	0.484 (inactive)	2.08	0.433	0.167	0.511	-0.561	-1.64 (inactive)	1.1	1.5 (inactive)	0.234 (inactive)	1.3 (inactive)	0.715 (inactive)	0.184	0.0745 (inactive)	-1.31 (inactive)	-3.12
O=C1C[C@@](C(=O)NCc2ccccc2)(c2ccc([N+](=O)[O-])cc2)[C@@H](c2ccc(CO)cc2)N1C1CCCCC1	0.203	-4.1 (inactive)	-0.967 (inactive)	0.531 (inactive)	-0.932 (inactive)	-0.0057	0.333	0.944	0.812	0.998	1.09 (inactive)	0.857	0.661 (inactive)	-0.881 (inactive)	-0.436 (inactive)	-0.877 (inactive)	1.58	-0.522 (inactive)	0.333 (inactive)	0.0696
Cc1ccc(S[C@]2(C(=O)NC(C)C)CC(=O)N(C3CCCCC3)[C@@H]2c2ccc(CO)cc2I)cc1	0.0335	-3.94 (inactive)	-1.17 (inactive)	-0.608 (inactive)	0.74 (inactive)	1.46	-0.0589	1.21	2.76	1.95	0.497 (inactive)	-0.0564	6.28 (inactive)	1.47 (inactive)	1.18 (inactive)	0.916 (inactive)	-0.052	0.877 (inactive)	0.292 (inactive)	1.89
COCCOC(=O)N1C(=O)[C@@]2(c3cc(C#CCCO)ccc31)[C@H](c1ccccc1OCCO)N1[C@H](c3ccccc3)[C@H](c3ccccc3)OC(=O)[C@H]1[C@@H]2C(N)=O	0.536	-4.33 (inactive)	-0.441 (inactive)	0.0653 (inactive)	18.6 (active)	0.508	-0.226	-0.0615	0.172	1.97	1.46 (inactive)	-0.278	20.3 (active)	4.04 (inactive)	0.633 (inactive)	0.934 (inactive)	0.868	1.81 (inactive)	0.552 (inactive)	-0.302
